Screening results: PubChem, National Center for Advancing Translational Sciences (NCATS)
Only some compounds are listed: those with a hit (about 7.9% of all), similar ones and a draw of the others.
LASV entry inh – Lassa virus entry inhibition; Potency, µM (highest dose often 37.9 µM), actives largely listed as inhibitors; Lassa virus pseudotype entry inhibition, cell reporter; actives 1.2% (n = 300,000); AID 540256; calls by dose curve; tested in HEK293 cells; note: nearly all actives have a fitted effect of over 50% in size
HCMV inh – inhibitors of human cytomegalovirus; actives 4.5% (n = 410,000); activity change, negative = inhibition, % at 57.5 µM; HFF cells, HCMV-luciferase reporter, 72 h; active compounds read low; in the data active = activity change below about -60%; inconclusive = no clear call, values can overlap the other calls; inactive = above about -39%
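Human foreskin fibroblasts infected with luciferase-reporter HCMV at MOI 1 PFU/cell, compounds at two doses. Luciferase measured 72 h post infection; normalized to buffer-only basal and Salinomycin (10uM) controls.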
HCV inhibitor – inhibitors of hepatitis C virus infection. Huh7.5.1 HCVcc-Cre infection, luciferase reporter, 44 h. Potency, µM (titrated, usually from 41.8 µM), hits mostly inhibitors. actives 3.4% (n = 340,000); active = well fitted inhibition curve with a large enough effect; inconclusive = small, poorly fitted or top-dose-only effect, or another doubt; inactive = no such curve, though single readings can be large or run the other way
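HCVcc-Cre virus at an moi near 0.5 was added right after compound to cells cultured 4 h from seeding (1,000 cells/well). Luciferase activity was determined 44 h later, 15 min after substrate addition at RT.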
FMDV antiviral – foot and mouth disease virus antiviral activity; FMDV antiviral cell-based qHTS; Potency, µM (doses to about 57.9 µM), hits mostly inhibitors; actives 1.2% (n = 410,000); AID 1159524; calls by dose curve; tested in HEK293T cells; note: read-out not given here; nearly all actives have a fitted effect of over 45% in size
Marburg entry inh – inhibitors of Marburg virus binding or cell entry; Marburg virus pseudotyped entry inhibition, cell reporter; Potency, µM (titrated, usually from 37.8 µM), usual class: inhibitors; actives 1.8% (n = 300,000); AID 540276; calls by dose curve; tested in HEK293 cells
Numbers stand for hits; . = inactive; ? = inconclusive; / = not tested or not shown; ! = not active in a repeat; [ ] = remark or other dose.

SMILES | LASV entry inh | HCMV inh | HCV inhibitor | FMDV antiviral | Marburg entry inh
CCOC(=O)CCCSc1nnc(CCCCCN2C(=O)c3cccc4cccc(c34)C2=O)o1 | . | . | . | . | .
N#CC1=C(SCC(=O)Nc2nccs2)NC(=O)CC1c1ccccc1 (stereo not drawn) | . | . | . | . | .
Cc1ccc(-n2nc3c(=O)n(CC(=O)NCCc4ccccc4C)nc(C)c3c2C)cc1 | . | -73.4 | 5.01µM | ? | ?
COc1cccc2c1[C@@H]1CN(CCCCn3c(=O)[nH]c4c(sc5ncc(-c6ccccc6)nc54)c3=O)C[C@@H]1CO2 | ? | . | 3.5µM | . | 7.9µM
COc1ccc(OC)c(N)c1 | . | . | . | . | .
Cc1nc(-c2cccc(NC(=O)c3ccc(-n4cccn4)cc3)c2)cs1 | / | ? | 11µM | ? | /
Fc1ccc(-n2ncc3c(N4CCCCCC4)ncnc32)cc1 | . | . | / | ? | /
O=c1[nH][nH]c2c([N+](=O)[O-])ccc(F)c12 | / | -61 | / | / | /
CSc1nnc(CCNS(=O)(=O)c2ccccc2Br)n1C | / | . | . | . | .
CCc1ccc(NC(=O)c2ccc3c(c2)nnn3CC)cc1 | . | . | / | . | /
O=C(Cc1ccc(NC(=O)N2CCSc3ncccc32)cc1)NCCc1ccccc1 | . | . | / | . | /
COc1ccc(CCNC(=O)c2ccc3c(c2)NC(=O)CS3)cc1OC | . | . | . | . | .
CCOC(=O)/C(=N\Nc1ccc(OC)cc1)c1csc(Nc2ccccc2)n1 | . | . | 1µM | / | ?
C[C@@H]1CN([C@@H](C)CO)C(=O)CCCn2nncc2CO[C@H]1CN(C)S(=O)(=O)c1ccc(-n2cccn2)cc1 | / | . | / | ? | /
CC(=O)c1ccc(N2CCN(C(=S)Nc3ccc(Oc4ccccc4)cc3)CC2)cc1 | ? | -62.9 | 4.47µM | . | ?
Cc1c(C)c2ccc(OCC(=O)NC3CCN(Cc4ccccc4)CC3)cc2oc1=O | . | . | ? | . | .
O=C(OCN1C(=O)c2ccccc2C1=O)c1cc(S(=O)(=O)N2CCOCC2)ccc1F | . | . | . | . | .
COc1ccc(C(=O)/C=C2\Sc3ccccc3N2C)cc1 | ? | . | 10µM | . | ?
CCC(CO)Nc1ncnc2c1cnn2-c1ccc(C)cc1 (stereo not drawn) | . | . | / | ? | /
N#Cc1nc(-c2cccc3ccccc23)oc1NCC1CCCO1 (stereo not drawn) | . | -67.1 | ? | . | .
Cc1ccc2c(c1)C(N1CCN(C)CC1)=Nc1cccnc1N2 | . | / | / | / | 11µM!
Cc1cc(C(=O)NCc2nnc3n2CCN(Cc2ccc4c(c2)Cc2ccccc2-4)CC3)c(C)o1 | / | / | / | . | /
COC(=O)c1ccccc1C(=O)NCC1Cc2cc(-c3nc(C)cnc3C)ccc2O1 (stereo not drawn) | / | / | / | . | /
COc1ccccc1NC(=O)C1=C(C)Nc2c(C(=O)Nc3ccc(F)cc3)cnn2C1c1ccc(Cl)cc1 (stereo not drawn) | ? | ? | / | . | /
O=C(NCCc1csc(-c2ccc(C(F)(F)F)cc2)n1)c1ccc(F)c(F)c1 | . | -63 | / | 20µM | /
SMILES | LASV entry inh | HCMV inh | HCV inhibitor | FMDV antiviral | Marburg entry inh
CCN(CC)C(=O)CSc1nc2cc3c(cc2c(=O)n1Cc1ccc(C(=O)NCCc2ccc(OC)c(OC)c2)cc1)OCO3 | . | -83.4 | / | . | /
CSC1=NCCN1C(=O)c1c(F)cccc1Cl | . | -100 | . | . | ?
Cc1cc2c(=O)n(Cc3ccco3)c(SCC(=O)N3CCCc4ccccc43)nc2s1 | ? | -88.0 | ? | / | ?
CC1CCc2sc(C(=O)N/N=C/c3ccc(O)cc3)cc2C1 (stereo not drawn) | / | -63.9 | ? | . | /
O=C(Nc1ccc(N2CCN(C(=O)c3ccccc3)CC2)cc1)c1ccc2c(c1)OCCO2 | ? | -69 | ? | 32µM | ?
COc1cc(C2c3cc4c(cc3C(O)[C@H]3COC(=O)C23)OCO4)cc(OC)c1OC (stereo partly drawn) | / | / | / | . | /
Cc1cc(Cl)ccc1OCC(=O)NCC(c1cccs1)N1CCOCC1 (stereo not drawn) | ? | -72 | 10µM | 32µM | ?
Cc1cc(=O)c(C(=O)NCCc2ccccn2)c2n1-c1ccccc1SC(c1cccs1)C2 (stereo not drawn) | / | / | / | . | /
CCOC(=O)C1(C)NC(c2ccccc2F)C2C(=O)N(CC)C(=O)C21 (stereo not drawn) | . | . | . | . | ?
O=C(C1=C(O)C(=O)N(CCCN2CCOCC2)[C@H]1c1ccccn1)c1cc2ccccc2o1 | / | / | / | / | .
COc1ccc2c(c1)C(=NNc1ccc(C(=O)O)cc1)c1cc(OC)ccc1-2 | / | . | 14µM | . | /
O=C(CCC(=O)N1CCOc2ccc(Cl)cc21)NCCCN1CCC(Cc2ccccc2)CC1 | / | -75 | ? | . | /
O=C(/C=C\c1ccccc1OC(=O)c1ccccc1F)c1cc2ccccc2o1 | ? | . | ? | . | ?
CCc1nn(C(C)C(=O)NC(C)CCc2ccco2)c(=O)c2cc3occc3n12 (stereo not drawn) | . | / | 10µM | . | .
COc1cccc(N2CCN(c3ncccn3)CC2)c1 | . | . | . | / | ?
OCC[C@H]1C[C@H](O)[C@@H](O)[C@@]2(CCCO2)O1 | / | . | . | . | /
COc1ccc(-c2noc(N3CCC(C(=O)N4CCN(c5cccc(OC)c5)CC4)CC3)n2)cc1 | . | -84 | / | ? | /
COc1ccc(-n2c(SCC(=O)Nc3ccc(C(N)=O)cc3)nc3c([nH]c4ccccc43)c2=O)cc1OC | / | . | 11.2µM | . | /
CCN(CC)C(=O)[C@H]1C[C@H](CC(=O)NCCCn2ccnc2)C(=O)N2CCc3c([nH]c4cc(-c5ccco5)ccc34)[C@]12C | / | . | . | . | /
COc1ccc(C(CC(=O)c2ccc(C)cc2)Nc2ccc([N+](=O)[O-])cc2)cc1 (stereo not drawn) | ? | . | 13µM | . | ?
Cc1nc(NCc2cccnc2)c2c3c(sc2n1)CCCC3 | . | . | 7.1µM | . | ?
CCCCC(=O)NCCc1c(Cc2ccccc2)[nH]c2ccccc12 | / | / | / | . | /
Cc1cccc(N2CCN(CC(=O)NCc3ccccc3)CC2)c1C | / | . | . | . | /
Cc1ccc(C(=O)OCC(=O)Nc2ccccc2)cc1NC(=O)c1ccco1 | . | . | . | . | .
COc1ccc(-c2csc(C(C)(O)c3ccc(F)c(F)c3)n2)cc1 (stereo not drawn) | / | -63 | / | . | /
SMILES | LASV entry inh | HCMV inh | HCV inhibitor | FMDV antiviral | Marburg entry inh
CCCNC(=O)N1C2=NC(C(=O)OC)=C(C(=O)OC)[C@@H]3N(C)c4ccccc4[C@]23C[C@H]1C(=O)OC | / | / | / | / | .
COc1ccc(Cn2c(C(=O)O)c(CNCc3ccccc3F)c3ccc(OC)cc32)cc1 | ? | -76.2 | / | . | /
O=C(CSc1nc(C2CCCCC2)nc2ccccc12)NCc1ccco1 | . | -102 | ? | ? | .
Cc1ccc(C(C)C)c(O)c1C(=O)O | / | -62.9 | ? | . | /
COc1ccc(CCn2c(=N)c(C(=O)NCC3CCCO3)cc3c(=O)n4ccccc4nc32)cc1 (stereo not drawn) | / | -111.5 | . | . | /
CC(=Nc1ccccc1N)c1c(C)cc(=O)n(O)c1O | / | / | / | . | /
N#CCc1c(C#N)c(N)nc(N2CCCC(O)C2)c1C#N (stereo not drawn) | . | . | . | . | .
CN(C)CCn1cnc2c(c1=N)C(c1ccccc1)c1ccc3ccccc3c1O2 (stereo not drawn) | / | -97.7 | 12.6µM | . | /
Cc1cc2oc(=O)c(CC(=O)NCCCO)c(C)c2c2occ(C(C)(C)C)c12 | / | ? | . | . | /
